Reference: PubChem BioAssay AID1039 (National Center for Advancing Translational Sciences (NCATS), 2008)
Calls of active or inactive are those of the source. Entries that show only a call come without a potency. Calls follow the shape of the full dose curve.

Assay: Normal 2 Cell Viability Secondary Assay for qHTS Assay for Epigenetic Modulators
Conditions: Normal 2 bronchial epithelial viability, MTS, 4 days
Description: NIH Molecular Libraries Screening Centers Network [MLSCN] NIH Chemical Genomics Center [NCGC] MLSCN Grant: 1 X01 MH079860-01 Assay Provider: Elisabeth D. Martinez, University of Texas SW Medical Center NCGC Assay Overview: This secondary assay characterizes selected actives identified in the qHTS of the Locus Derepression (LDR) assay (PubChem AID 597). The LDR assay detects the derepression of a GFP reporter that is stably integrated in a region of the genome of murine c127i mammary cells that is presumably silenced. Compounds that cause derepression of the locus to express GFP are identified by enumerating GFP positive cells using a laser-scanning microplate cytometer. Selected LDR actives were assayed for killing of Normal 2, a patient-derived normal bronchial epithelial line matched to NSCLC 2, a nonsmall cell lung carcinoma line from the same patient. The Normal 2 line assays the cytoxicity of test compounds on normal lung cells. Normal 2 cell viability was measured using Cell Titer 96 AQueous One (Promega), an assay which detects the ability of metabolically active cells to reduce a tetrazolium salt substrate (MTS), into a soluble formazan product that can be measured by colorimetry.
NCGC Assay Protocol Summary Normal 2 cells were plated in 96-well flat bottom tissue culture dishes (Corning) and grown overnight at 37 C and 5% CO2, then treated with compounds, incubated 4 days, and assayed for viability using the Cell Titer 96 AQueous One kit (Promega) according to the manufacturer's protocol. Absorbance at 490 nm and 650 nm (reference) was measured by a Spectra Max (Molecular Devices). Data were normalized to the untreated control (100% viability). Each cell line was tested in one or two independent assays, each containing 4 or 8 replicates. For further details, see R.L. Johnson, W. Huang, A. Jadhav, C.P. Austin, J. Inglese, E.D. Martinez, A Quantitative High-Throughput Screen Identifies Potential Epigenetic Modulators of Gene Expression, Analytical Biochemistry (2007), doi: 10.1016/j.ab.2007.12.028

Structure (SMILES)	Potency	outcome
CC(C)C(=O)NC(c1ccc(N(C)C)cc1)c1ccc2cccnc2c1O (stereo not drawn)	5 µM (active)	
O=C(CSc1cccc2cccnc12)N1CCCC1		inactive
O=C(CSc1cccc2cccnc12)NCc1ccccc1		inactive
CC(C)C(=O)NC(c1ccco1)c1cc([N+](=O)[O-])c2cccnc2c1O (stereo not drawn)	2 µM (active)	
CN1C(=S)SC(c2ccccc2)N(C)C1c1ccccc1 (stereo not drawn)		inactive
CC(C)C(=O)NC(c1ccco1)c1ccc2cccnc2c1O (stereo not drawn)	10 µM (active)	
O=Nc1ccc(O)c2ncccc12	9 µM (active)	
CC(/C=C/C(=O)NO)=C\[C@@H](C)C(=O)c1ccc(N(C)C)cc1		inactive
